PubChem BioAssay (Tox21)
Results filed as inconclusive are left out. Active and inactive are the calls of the source. Calls come from the whole dose curve; as a rule, active = well fitted cell-killing curve with a large enough effect in the repeat runs; inconclusive = weak or mixed curves, or effect the other way; inactive = no such curve, though single readings can be large or run the other way.

Experiment: qHTS assay to identify small molecule agonists of the RXR signaling pathway - cell viability counter screen (AID 1159529); note: nearly all actives have a fitted effect of over 50% in size
Conditions: RXR-alpha-bla HEK293T viability, CellTiter-Glo, 16 h; series mostly up to 76.8 µM; activity change, negative = cytotoxicity: at the top concentration
Excerpt: National Center for Advancing Translational Sciences [NCATS]
NIH Chemical Genomics Center [NCGC]
U.S. Environmental Protection Agency [EPA]
National Institutes of Environmental Health Sciences [NIEHS]
National Toxicology Program [NTP]
U.S. Food and Drug Administration [FDA]
The Retinoid X receptor (RXR), a nuclear hormone receptor expressed in liver, spleen, placenta, epidermis, central nervous system. These receptors are able to form homo and heterodimers with other nuclear receptors and due to this heterodimerizing ability, RXR functions as master regulators producing diverse physiological effects. Three subtypes of RXR exist; alpha, beta and gamma. Retinoid X receptor alpha (RXR-alpha) has potential roles in metabolic signaling pathways, skin alopecia, dermal cysts, cardiac development, insulin sensitization etc. Therefore screening environmental chemicals on RXR-alpha signaling can be used for the studies focused on such therapeutic applications. For quantification of RXR-alpha ligands signaling, GeneBLAzer RXR alpha-UAS-bla HEK 293T (Life Technologies, Carlsbad, CA) cells containing a beta-lactamase reporter-gene under control of Retinoid X receptor-alpha response element were used to screen Tox21 10K library. The cytotoxicity of the Tox21 compound library against the RXR-alpha HEK 293T cell line was tested in parallel by measuring cell viability using CellTiter-Glo assay (Promega Corporation, Madison, WI) in the same wells.
Tox21 Assay Protocol Summary:
RXR-alpha HEK 293T cells were dispensed at 2,000 cells/6 uL of assay medium containing 2% charcoal-stripped FBS using a Multidrop Combi (ThermoFisher Scientific, Waltham, MA) dispenser. The assay was performed in black wall/clear-bottom 1536-well plates (Greiner Bio-One North America Inc. Monroe, NC). Tetraoctyl ammonium bromide was used as a positive control in the cytotoxicity screen. After the assay plates were incubated at 37 C and 5% CO2 for 5 hr, 23 nL of compounds dissolved in DMSO, positive control or DMSO only were transferred to the assay plate by a Pintool station (Kalypsys, San Diego, CA). The assay plates were incubated at 37 C and 5% CO2 for 16 hr. One uL of LiveBLAzer B/G FRET substrate (Life Technologies) was added using a Flying Reagent Dispenser (FRD) (Aurora Discovery, San Diego, CA) and the plates were incubated at room temperature for 2 hr. Fluorescence intensity (405 nm excitation, 460/530 nm emission) was measured using an Envision plate reader (PerkinElmer, Shelton, CT). For cytotoxicity, 4 uL/well of CellTiter-Glo reagent was added into the assay plates using an FRD. After 30 min incubation at room temperature, the luminescence intensity was measured using a ViewLux plate reader (PerkinElmer).
% is set by controls: 0 for no effect and ±100 for the full control effect; potency is the fitted concentration of half-maximal effect.

SMILES	activity change, negative = cytotoxicity	Potency
Cc1cccc(C)c1NC(=O)CN1CCCC1	6.05% [at 35.3 µM] (inactive)	
C[C@@H](O)[C@H]1C(=O)N2C(C(=O)O)=C(S[C@@H]3CN[C@H](CNS(N)(=O)=O)C3)[C@H](C)[C@H]12	-9.06% [at 35.3 µM] (inactive)	
O=[N+]([O-])c1ccc(Cl)cc1Cl	5.42% (inactive)	
CC(C)C[C@H](NC(=O)[C@H](Cc1ccccc1)NC(=O)c1cnccn1)B(O)O	-2.49% [at 35.3 µM] (inactive)	
OCC(O)c1ccccc1 (stereo not given)	-19.9% (inactive)	
CCCCCCCCOCCCN	-14.3% (inactive)	
FC(F)(Cl)C(F)(Cl)Cl	7.55% (inactive)	
Cc1c(N=C=O)cccc1N=C=O	14.7% (inactive)	
CC(CN=Cc1ccccc1O)N=Cc1ccccc1O (stereo not given)	-7.27% (inactive)	
CCOc1ccc2c(c1)C(C)CC(C)(C)N2 (stereo not given)	-0.137% (inactive)	
CC/C=C\CCO	12.2% (inactive)	
Nc1cccc2c(=O)[nH][nH]c(=O)c12		5.52 µM (active)
C1=COCCC1	4.78% (inactive)	
CC(C(=O)O)c1ccc(/C=C2\CCCCC2=O)cc1 (stereo not given)	0.138% [at 35.3 µM] (inactive)	
C[Si](C)(C)O[Si](C)(C)O[Si](C)(C)C	6.02% (inactive)	
C=CC(C)(O)CC/C=C(/C)CCC=C(C)C (stereo not given)	-15.7% (inactive)	
CC(=O)Nc1ccn(C2COC(COC(=O)c3ccccc3)O2)c(=O)n1 (stereo not given)	1.21% [at 35.3 µM] (inactive)	
CCCc1ccc(OC)cc1	6.78% (inactive)	
O=c1[nH][nH]c2ccccc12	-1.66% (inactive)	
C/C(=C(\CCO)SS/C(CCO)=C(\C)N(C=O)Cc1cnc(C)nc1N)N(C=O)Cc1cnc(C)nc1N	3.56% [at 35.3 µM] (inactive)	

SMILES	activity change, negative = cytotoxicity	Potency
O=C(c1ccc(Cl)cc1)c1ccc(Cl)cc1	-8% (inactive)	
O=C(OCCOCCOCCOC(=O)c1ccccc1)c1ccccc1	-10.4% (inactive)	
O=C1c2ccccc2C(=O)C1c1ccc2ccccc2n1	6.91% [at 35.3 µM] (inactive)	
O=C(O)COCC(=O)O	2.14% (inactive)	
CC(C)(Cc1c[nH]c2ccccc12)NCC(O)COc1ccccc1C#N (stereo not given)	-22.3% [at 35.3 µM] (inactive)	
S=c1[nH][nH]c(=S)s1	0.164% (inactive)	
O=Cc1ccc([N+](=O)[O-])cc1	-19.2% (inactive)	
Nc1ccc(F)cc1F	1.53% (inactive)	
C/C=C1\[C@H]2C=C(C)C[C@]1(N)c1ccc(=O)[nH]c1C2	6.86% [at 35.3 µM] (inactive)	
CCCCOC(=O)CC#N	-19.9% (inactive)	
[O-][n+]1ccc(Cl)cc1	1.25% (inactive)	
CCOC(C)OCC	12.9% (inactive)	
C1CCN(CN2CCCCC2)CC1	6.03% (inactive)	
CCC(C(=O)O)c1ccc(N2Cc3ccccc3C2=O)cc1 (stereo not given)	-6.14% [at 35.3 µM] (inactive)	
CCCc1nc(C)c2c(=O)[nH]c(-c3cc(S(=O)(=O)N4CCN(CC)CC4)ccc3OCC)nn12	-2.61% [at 35.3 µM] (inactive)	
Cc1c(-c2cccnc2)c2ccccc2n1CCCCC(=O)O	1.19% (inactive)	
CC(C)=CCC[C@H](C)CCO	-1.78% (inactive)	
CCCCCC1CCC(=O)O1 (stereo not given)	4.76% (inactive)	
Cc1cc(C)c(C)c(O)c1	-1.41% (inactive)	
O=C1c2ccccc2C(=O)C1c1ccc2cc(S(=O)(=O)O)cc(S(=O)(=O)O)c2n1	-10.1% (inactive)	
